Measurements: PubChem BioAssay AID686949 (The Scripps Research Institute Molecular Screening Center, 2013)
Screen size: about 3,200 compounds; about 2,200 (69%) were called active. So high a share suggests a set chosen from earlier hits. Not all results are given here. Values without a mark were called inactive.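 How the source made its calls: active means activation, as change over the incubation, above the mean of all tested compounds plus 3 SD (cut at about 13% in these data); inactive means the rest.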

target: Kallikrein-7 (Homo sapiens) (UniProt P49862); assay: proKLK7 zymogen activators, confirmation, biochemical, fluorescence intensity, triplicate (AID 686949); settings: purified proKLK7, EDANS-DABCYL substrate fluorescence; at 7 µM; hits give high values; scaled: vehicle 0, mature enzyme 100
Sequence (P49862 whole entry, looked up): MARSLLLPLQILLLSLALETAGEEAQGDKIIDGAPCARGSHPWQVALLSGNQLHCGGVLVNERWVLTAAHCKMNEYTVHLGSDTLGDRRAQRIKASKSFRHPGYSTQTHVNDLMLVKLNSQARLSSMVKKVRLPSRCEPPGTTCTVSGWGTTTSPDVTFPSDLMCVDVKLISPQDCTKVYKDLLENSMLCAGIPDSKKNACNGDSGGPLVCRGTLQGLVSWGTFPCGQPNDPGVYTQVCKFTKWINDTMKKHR

Row | Structure (SMILES) | activation
1 | COCc1cc(=O)oc2cc(NS(=O)(=O)c3ccc(C)cc3)ccc12 | 72.3% (active)
2 | COc1ccc2c(c1)CCc1cn3ncc(C#N)c3nc1-2 | -106%
3 | CC(=O)N1CCN(C(=O)c2cc(-c3ccc(C)o3)nc3ccccc23)CC1 | 62.7% (active)
4 | CCOc1ccc(N2C(=O)CC(N(O)c3ccccc3)C2=O)cc1 (stereo not given) | 166% (active)
5 | CCN(CC(=O)Nc1c(F)cccc1F)C(=O)c1ccc(-c2ccc(C(C)=O)cc2)o1 | -16.9%
6 | CCn1c(=N)c(C(=O)NCCCOC)cc2c(=O)n3cccc(C)c3nc21 | 72.2% (active)
7 | O=c1c(-c2ccccc2)coc2c(CN3CCOCC3)c(O)ccc12 | 18.1% (active)
8 | Cc1c(C)c2c(OCC(=O)N[C@@H](C(=O)O)c3ccccc3)cc3c(c2oc1=O)CCC(C)(C)O3 | 36.6% (active)
9 | CCCCc1cc(=O)oc2cc(C)cc(OCc3nn[nH]n3)c12 | 28.8% (active)
10 | Oc1ccc2ccc3cccc[n+]3c2c1 | 34.6% (active)
11 | CN(C)C(=O)c1coc2nc3ccccc3nc12 | 104% (active)
12 | COc1cc2c(cc1OC)C(C(C)C)=NC(C)(C)C2 | 63.8% (active)
13 | CC1CC(C)CN(S(=O)(=O)c2cccc(C(=O)N3C(=O)c4cccc(N)c4C3=O)c2)C1 (stereo not given) | 240% (active)
14 | O=C1NC(c2cccc(Cl)c2)Nc2ccccc21 (stereo not given) | 20.5% (active)
15 | O=C(Oc1c(-c2ccco2)oc2ccccc2c1=O)c1cccnc1 | 22.3% (active)
16 | Cc1ccc2nc3c(cc(C(=O)NCCc4ccccc4)c(=N)n3CC3CCCO3)c(=O)n2c1 (stereo not given) | -15.4%
17 | O=c1oc2cc(O)ccc2cc1-c1ccc(F)cc1 | 76% (active)
18 | COC(=O)c1ccc(C2C3=C(Nc4nnnn42)c2ccccc2OC3)cc1 (stereo not given) | 5.83%
19 | C=CCn1c(N)c(S(=O)(=O)c2cccs2)c2nc3ccccc3nc21 | 8.74%
20 | Cc1cccn2c(=O)c3cc(C#N)c(=NC(=O)c4cccnc4)n(CC4CCCO4)c3nc12 (stereo not given) | -75.3%
21 | FC(F)(F)Oc1ccc(-c2cn3cccnc3n2)cc1 | 36.4% (active)
22 | CN(C(=O)c1ccccn1)c1nnc(-c2ccccn2)s1 | 74% (active)
23 | CC(C)(C)Nc1c(-c2cccs2)nc2ccccn12 | -59.6%

Row | Structure (SMILES) | activation
24 | CC1(C)CN(c2ccc(-c3ccnc4ncnn34)cc2)C1=O | 68.6% (active)
25 | CN(C(=O)c1cc2c(=O)n3ccccc3nc2s1)C1CCCCC1 | 33% (active)
26 | CN(C(=O)COc1ccccc1)c1nnc(-c2ccncc2)s1 | 111% (active)
27 | CC(=O)Nc1nc2ncccn2c1-c1ccc(C(F)(F)F)cc1 | 30.9% (active)
28 | Cc1cc(=O)oc2c3c(cc(OCC(=O)NCCC(=O)N[C@@H](C)C(=O)O)c12)OC(C)(C)CC3 | 58.2% (active)
29 | CCN1CCN(C(=O)c2cc3cc4ccc(OC)cc4nc3s2)CC1 | -15.9%
30 | CN(C)Cc1c(O)ccc2c(=O)c(-c3ccccc3Cl)coc12 | 70.2% (active)
31 | Cc1cccc(C)c1NC(=O)C(c1ccccc1)N1CC(=O)Nc2ccccc21 (stereo not given) | 40.3% (active)
32 | CC(=O)Nc1ccc(S(=O)(=O)NCC(=O)OCc2cc(=O)oc3ccc4ccccc4c23)cc1 | 218% (active)
33 | O=C(O)c1ccc2c3c(cccc13)C(=O)N(OS(=O)(=O)c1ccccc1)C2=O | 181% (active)
34 | COc1c(N2CCN(C(=S)Nc3ccccc3F)C(C)C2)c(F)cc2c(=O)c(C(=O)O)cn(C3CC3)c12 (stereo not given) | 18.5% (active)
35 | COc1cccc(OCc2cc(/C=N/NC(=O)c3nc(Cl)c(Cl)c(N)c3Cl)ccc2OC)c1 | 62.4% (active)
36 | CCOc1ccc(-n2c(SCC(=O)Nc3cc(C)c(NC(=O)c4ccccc4)cc3OC)nnc2-c2cccs2)cc1 | 15.9% (active)
37 | CNc1cncc(-c2cccc(C(=O)N3CCOCC3)c2)n1 | 38.8% (active)
38 | CC(C)(C)C(=O)Nc1ccc(-c2cn3cccnc3n2)cc1 | 73.9% (active)
39 | COC(=O)Cc1cc(=O)oc2c(C)c(O)ccc12 | 68% (active)
40 | Clc1ccc(-c2cccc3nccn23)cc1 | 8.31%
41 | c1ccc(-c2cn3cccnc3n2)cc1 | 68.7% (active)
42 | CN1CCCc2cc(C#N)c(=O)[nH]c21 | 33.1% (active)
43 | COc1ccc(CNC(=O)COC(=O)C2=Cc3ccccc3OC2)cc1 | 9.73%
44 | CCN(CC)CCCNC(=O)c1cc2c(=O)[nH]c3ccc(C)cc3c2s1 | 1.54%
45 | COC(=O)Cc1nc2c(N)nc(N)nc2[nH]c1=O | 18.7% (active)
